Shown are actives, neighbours in structure and some others; about 11% of the full set was active somewhere.
ALDH1A1 block = qHTS Assay for Inhibitors of Aldehyde Dehydrogenase 1 (ALDH1A1) | 220,000 tested, 7.3% active | Aldehyde dehydrogenase 1A1 (Homo sapiens), P00352 | Potency, µM (series often up to 75.3 µM), inactives show top-dose activity, negative = inhibition, actives largely listed as inhibitors | Purified ALDH1A1, NADH fluorescence, propionaldehyde substrate;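 note: potency is the fitted concentration of half-maximal effect; plate controls were no enzyme wells and a reference inhibitor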
IMPase cell inh = qHTS Assay for Identifying the Cell-Membrane Permeable IMPase Inhibitors | Inositol monophosphatase 1 (Rattus norvegicus), P97697 | CHO-M1 cells, IP1 accumulation, HTRF TR-FRET ratio | inhibition (IP1 accumulation), % at 46.1 µM | 120,000 tested, under 10 active | AID 901, 2007; active = well fitted curve in the direction sought with a large enough effect in the signal ratio, not every such curve was filed as active; inconclusive = small, poorly fitted or top-dose-only effect, or a change in a side signal; inactive = no such curve, though single readings can be large or run the other way; the % refers to the signal ratio;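 note: cells stimulated with carbachol in lithium chloride buffer; plate controls were DMSO basal wells for no effect and reference inhibitor wells for full effect; higher means more IMPase inhibition seen as more IP1 and lower FRET ratio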
Target sequence (P97697 whole entry, looked up): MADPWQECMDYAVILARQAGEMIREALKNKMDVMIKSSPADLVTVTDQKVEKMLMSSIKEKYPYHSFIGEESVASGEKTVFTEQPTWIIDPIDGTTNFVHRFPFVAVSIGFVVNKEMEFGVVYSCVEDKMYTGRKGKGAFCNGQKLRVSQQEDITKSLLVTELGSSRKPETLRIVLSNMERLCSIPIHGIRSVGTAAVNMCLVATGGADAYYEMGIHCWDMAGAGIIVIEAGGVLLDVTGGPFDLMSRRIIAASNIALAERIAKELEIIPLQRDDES
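Carbachol-driven Gq signalling in CHO-M1 cells (2000/well) generates IP1. Compounds that block IMPase raise IP1 and so reduce the FRET signal from Eu-anti-IP1 and d2-IP1 after a 10 min room-temperature lysis.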
IMPase Li cell = qHTS Assay for Identifying the Cell-Membrane Permeable IMPase Inhibitors: Potentiation with Lithium; CHO-M1 cells, IP1 TR-FRET (IP-One), carbachol + lithium; Potency, µM (series often up to 59.4 µM), for inactives: at the highest dose activity, negative = IMPase inhibition, actives largely listed as inhibitors; 210,000 tested, 0.35% active; AID 1457, 2008; active = well fitted inhibition curve with a large enough effect; inconclusive = small, poorly fitted or top-dose-only effect; inactive = no such curve, though single readings can be large or run the other way;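 note: IP1 builds up when IMPase is blocked and the TR-FRET signal falls; potency is the fitted concentration of half-maximal effect; plate controls were basal vehicle for no effect and high inhibitor control for full effect; nearly all actives have a fitted effect of over 50% in size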
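Test compounds were applied to CHO-M1 cells previously cultured for 16–30 h at 2000 per well. A small lithium amount accompanied them; after 30 min at 37C, IP1 was quantified by TR-FRET.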
PNC inhibitor = High Content Assay for Compounds that inhibit the Assembly of the Perinucleolar Compartment | PC3M PTB-GFP, PNC prevalence imaging, 16 h; stronger effect = lower value | activity change (PNC), negative = inhibition, % at 10 µM | 140,000 tested, 3.1% active | AID 2417, 2010;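 active = readout at or below -70, meaning at least 70% loss of cells showing the perinucleolar compartment, a nuclear body marking cancer cells; inconclusive = readout between -30 and a set limit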;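 note: plate controls were DMSO wells for no effect and camptothecin positive control wells for full effect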
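PC3M cells stably expressing PTB-GFP, 750–1000 cells/well, treated 16 h at 37 °C with compound (23 nl of library stock), in duplicate. After paraformaldehyde fixation and Hoechst stain, imaged at 20x; PNC prevalence scored by image analysis.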
HPGD block = qHTS Assay for Inhibitors of HPGD (15-Hydroxyprostaglandin Dehydrogenase). Potency, µM, inactives show top-dose activity change, negative = inhibition, usual class: inhibitors. 15-hydroxyprostaglandin dehydrogenase [NAD(+)] (Homo sapiens), P15428. AID 894, 2007. purified HPGD, NADH fluorescence kinetic, PGE2 substrate. 150,000 tested, 4.3% active; note: potency is the fitted concentration of half-maximal effect
Target sequence (P15428 whole entry, looked up): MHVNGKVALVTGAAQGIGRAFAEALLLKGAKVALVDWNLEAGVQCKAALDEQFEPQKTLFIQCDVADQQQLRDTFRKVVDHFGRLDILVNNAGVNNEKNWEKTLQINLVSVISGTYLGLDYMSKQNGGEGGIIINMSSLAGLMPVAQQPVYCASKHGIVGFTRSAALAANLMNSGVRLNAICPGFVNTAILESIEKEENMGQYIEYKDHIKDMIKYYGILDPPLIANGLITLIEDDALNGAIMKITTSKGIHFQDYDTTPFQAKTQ
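20 nM HPGD preincubated 15 min at room temperature with compound in 50 mM Tris-HCl pH 8, 0.01% Tween 20. Started with 1 mM NAD+ and 30 uM prostaglandin E2; NADH fluorescence (360/450 nm) read 5 times over 30-s intervals, last minus first.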
Active calls of the source: *; ? = inconclusive; / = not tested or not shown; [ ] = another dose, or the depositor's remark. Unless noted, calls come from the whole dose curve; as a rule, active = well fitted inhibition curve with a large enough effect (not every such curve was filed as active); inconclusive = small, poorly fitted or top-dose-only effect, or another doubt; inactive = no such curve, though single readings can be large or run the other way. Unless noted, % is set by controls: 0 for no effect and ±100 for the full control effect.

SMILES	ALDH1A1 block	IMPase cell inh	IMPase Li cell	PNC inhibitor	HPGD block
CCOC(=O)C1=C([Si](C)(C)C)c2ccccc2N(S(=O)(=O)C(F)(F)F)C1C(=O)OCC (configuration not stated)	?	/	31%	/	-26%
O=C(Nc1cccc(OC(F)(F)F)c1)c1ccc(Br)o1	22µM*	-1	7%[38.3 µM]	-22	25µM*
COc1cc(C(=S)N2CCC(C(N)=O)CC2)ccc1O	10µM*	13	7%[38.3 µM]	-4	18µM*
C=CC[C@@H](C(=O)O)c1ccccc1	3%[13.5 µM]	/	-10%	/	-9%
O=C1CC2(CCCC2)CC(=O)N1CCNC[C@H]1COc2ccccc2O1	?	1	2%	/	-1%
CN(C)c1ccc(/C=N/n2c(-c3cccnc3)n[nH]c2=S)cc1	?	/	-3%	/	/
Cc1cccn2c(=O)c(/C=C(\C#N)C(=O)NCc3ccco3)c(N3CCCCC3)nc12	14µM*	11	14%	-23	32µM*
NC(=O)C[C@@H](N)C(=O)O	10%	/	-10%	/	/
Cc1ccnc(NC(=O)CCC(=O)N(CC(=O)NC2CCCCC2)Cc2cccs2)c1	9%	/	17%	/	/
O=C(C1CCCO1)N1N=C(c2ccc(Br)cc2)CC1c1ccco1 (configuration not stated)	-9%	/	7%	-89*	-9%
O=C(c1ccco1)N1CCN(c2nnc(-c3ccccc3)c3ccccc23)CC1	25µM*	2	12%[38.3 µM]	3	-6%
CSc1nnc(-c2ccc([N+](=O)[O-])cc2)o1	-15%	/	8%	/	/
CC1CCN(C(=O)CCCOc2cc(=O)n(C)c3ccccc23)CC1	?	2	44%[38.3 µM]	?	7.9µM*
CCC(=O)Nc1nnc(C)s1	-7%	2	1%	-106*	1%
CN(C(=O)CCc1nc2ccccc2s1)c1ccccc1	7%	-2	4%	-112*	?
Cc1ccc(NC(=O)CSC2=C(C#N)C(c3ccco3)C3=C(CCCC3=O)N2)cc1 (configuration not stated)	?	-1	19%[38.3 µM]	13	?
Cc1cc(C(=O)OCC(=O)N2CC(C)OC(C)C2)ccc1[N+](=O)[O-] (configuration not stated)	?	/	7%	/	/
O=C(Nc1ccc(Cl)cc1)[C@@H]1[C@@H]2C(=O)N(c3ccc(Cl)cc3)C(=O)[C@@H]2[C@H]2C=CC=NN21	?	0	-2%[38.3 µM]	?	-8%
C[C@H](c1ccccc1)N1C(=O)[C@H]2[C@@H]3[C@H](O)[C@H](O)CC(=O)[C@H]3CC[C@H]2C1=O	9%[13.5 µM]	/	/	/	/
CCOC(=O)CCN1C(=O)[C@H]2[C@H]3[C@H](O)[C@H](O)C/C(=N/OC/C=C(\C)CCC=C(C)C)[C@H]3CC[C@@H]2C1=O	-5%[13.5 µM]	/	/	/	/
CCN1C(=O)[C@@H]2[C@H]3C(=CC[C@@H]2C1=O)C1(OCCCO1)[C@H]1O[C@@H]1[C@H]3O	1.8µM*	/	/	/	/
O=C(COC(=O)C1CC2C=CC1C2)NCc1ccccc1Cl (configuration not stated)	-4%	/	0%	-12	-14%
NC(=O)C1(N2CCCCC2)CCN(C(=O)CSc2nc3ccccc3s2)CC1	25µM*	15	25%[38.3 µM]	?	-24%
Cc1ccc(C(=O)N2CCN(c3ccc(NC(=O)c4ccc(Br)o4)cc3)CC2)cc1	?	24	37%[38.3 µM]	6	-27%
CC(C)Nc1oc(-c2ccccc2)nc1-c1cccc2ccccc12	1%	/	13%	/	-9%
SMILES	ALDH1A1 block	IMPase cell inh	IMPase Li cell	PNC inhibitor	HPGD block
CCOC(=O)C(=O)Nc1ccc(OCc2ccccc2)cc1	25µM*	/	7%	/	/
COc1ccc(-c2nnn(CC(=O)c3ccc4c(c3)OCCO4)n2)cc1OC	28µM*	3	17%	?	-6%
CCCN(Cc1ccccc1)C(=S)Nc1ccc(OCC)cc1	-7%	/	23%	/	/
O=C(O)CS(=O)CC(=O)Nc1cccc(C(F)(F)F)c1 (configuration not stated)	1.8µM*	/	-8%	/	/
COc1ccc(S(=O)(=O)N(CC(=O)Nc2ccc3c(c2)OCO3)c2ccccc2OC)cc1	?	7	12%[38.3 µM]	24	16µM*
COc1cccc(-n2c(SCC(=O)N3c4ccccc4CC3C)nnc2-c2ccco2)c1 (configuration not stated)	25µM*	-2	1%[38.3 µM]	-6	-30%

From PubChem BioAssay
